Results filed as inconclusive are left out. The source made the active and inactive calls. Unless noted, calls come from the whole dose curve; as a rule, active = well fitted curve in the direction sought with a large enough effect in the repeat runs; inconclusive = weak or mixed curves; inactive = no such curve, though single readings can be large; an effect the other way counts as inactive or inconclusive.
How the values were obtained:
[1] = biological target: Thyrotropin receptor (Homo sapiens) (UniProt P16473); assay: qHTS assay to identify small molecule antagonists of the thyroid stimulating hormone receptor (TSHR) signaling pathway (AID 1259385; calls by dose curve; note: nearly all actives have a fitted effect of over 20% in size)
Thyrotropin receptor (Homo sapiens), sequence (P16473 whole entry, looked up): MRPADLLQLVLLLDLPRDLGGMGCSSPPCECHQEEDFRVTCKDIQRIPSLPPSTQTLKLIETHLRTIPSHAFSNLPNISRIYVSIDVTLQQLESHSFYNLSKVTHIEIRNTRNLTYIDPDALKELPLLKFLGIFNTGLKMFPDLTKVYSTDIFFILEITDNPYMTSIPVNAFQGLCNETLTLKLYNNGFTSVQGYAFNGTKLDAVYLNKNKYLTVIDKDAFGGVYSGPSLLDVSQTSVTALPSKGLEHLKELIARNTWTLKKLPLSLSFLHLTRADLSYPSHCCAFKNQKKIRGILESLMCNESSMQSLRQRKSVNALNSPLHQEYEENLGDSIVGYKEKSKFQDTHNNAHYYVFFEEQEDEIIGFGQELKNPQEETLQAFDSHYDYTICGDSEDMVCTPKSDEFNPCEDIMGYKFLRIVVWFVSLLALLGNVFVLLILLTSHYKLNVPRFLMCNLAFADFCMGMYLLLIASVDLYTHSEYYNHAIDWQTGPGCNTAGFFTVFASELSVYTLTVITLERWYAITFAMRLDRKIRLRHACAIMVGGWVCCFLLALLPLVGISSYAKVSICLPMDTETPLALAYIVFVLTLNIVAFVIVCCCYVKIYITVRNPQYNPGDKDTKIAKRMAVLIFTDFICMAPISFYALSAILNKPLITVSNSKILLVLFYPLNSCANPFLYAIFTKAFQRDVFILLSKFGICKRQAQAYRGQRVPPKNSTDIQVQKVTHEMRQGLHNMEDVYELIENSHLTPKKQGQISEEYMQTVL
In short: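 TSHR-HEK293 cells were plated and held 18 h at 37C/5% CO2, then given compound plus Ro20-1724 and stimulated with TSH at 1.5 ng/mL final. After 30 min at room temperature, cAMP was detected with cAMP-d2/anti-cAMP-cryptate (1 h) by fluorescence.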

[2] = qHTS assay to identify small molecule agonists of the estrogen receptor alpha (ER-alpha) signaling pathway in the presence of an antagonist - cell viability counter screen (AID 1259386);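 note: cells exposed to compounds for 22 h at 37 °C before the viability read; nearly all actives have a fitted effect of over 30% in size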; note: potency is the fitted concentration of half-maximal effect
In short: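 Using estrogen-depleted VM7Luc4E2 cells, the 15-concentration compound series was applied together with 10.0nM ICI-182,780 and incubated 22hr at 37C/5% CO2. Cell viability was then scored by CellTiter-Fluor.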

[3] = biological target: Progesterone receptor (Homo sapiens) (UniProt P06401); assay: qHTS assay to identify small molecule agonists of the progesterone receptor (PR) signaling pathway (AID 1346784; calls by dose curve; note: nearly all actives have a fitted effect of over 30% in size; note: potency is the fitted concentration of half-maximal effect)
Progesterone receptor (Homo sapiens), sequence (P06401 whole entry, looked up): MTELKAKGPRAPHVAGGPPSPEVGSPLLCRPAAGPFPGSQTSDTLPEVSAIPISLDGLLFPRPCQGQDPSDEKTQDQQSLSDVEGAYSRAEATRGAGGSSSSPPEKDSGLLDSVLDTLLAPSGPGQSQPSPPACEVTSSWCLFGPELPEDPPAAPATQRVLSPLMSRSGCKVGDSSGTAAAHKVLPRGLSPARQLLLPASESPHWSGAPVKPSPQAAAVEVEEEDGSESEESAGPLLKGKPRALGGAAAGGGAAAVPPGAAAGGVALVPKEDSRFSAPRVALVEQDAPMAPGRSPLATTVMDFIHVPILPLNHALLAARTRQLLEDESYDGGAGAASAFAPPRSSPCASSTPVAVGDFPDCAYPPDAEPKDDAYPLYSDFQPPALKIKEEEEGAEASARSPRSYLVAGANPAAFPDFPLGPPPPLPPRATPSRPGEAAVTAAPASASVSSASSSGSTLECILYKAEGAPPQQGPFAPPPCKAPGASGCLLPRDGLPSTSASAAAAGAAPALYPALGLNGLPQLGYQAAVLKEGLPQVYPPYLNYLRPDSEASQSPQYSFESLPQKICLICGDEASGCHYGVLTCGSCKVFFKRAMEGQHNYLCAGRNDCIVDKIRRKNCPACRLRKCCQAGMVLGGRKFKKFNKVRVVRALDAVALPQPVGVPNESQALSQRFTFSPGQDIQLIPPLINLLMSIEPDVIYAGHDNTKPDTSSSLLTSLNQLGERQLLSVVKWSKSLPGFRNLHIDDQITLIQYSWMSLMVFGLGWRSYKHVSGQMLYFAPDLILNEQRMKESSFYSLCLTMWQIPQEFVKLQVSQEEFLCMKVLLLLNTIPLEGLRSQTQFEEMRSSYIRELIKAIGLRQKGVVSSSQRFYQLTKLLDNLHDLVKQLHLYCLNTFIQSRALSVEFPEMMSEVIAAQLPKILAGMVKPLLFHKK
In short: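 Agonist mode, quantitative HTS format in a HEK 293T line expressing a UAS-controlled beta-lactamase reporter; 16 hr compound exposure at 37C in 2% charcoal-stripped FBS, then LiveBLAzer B/G FRET fluorescence.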

[4] = biological target: Progesterone receptor (Homo sapiens) (UniProt P06401); assay: qHTS assay to identify small molecule antagonists of the progesterone receptor (PR) signaling pathway (AID 1346795; active = well fitted inhibition curve with a large enough effect in the signal ratio in the repeat runs, not every such curve was filed as active; the % refers to the signal ratio)
In short: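 HEK293T PR-UAS-bla reporter cells in charcoal-stripped serum (2%) received compound after a 6 hr settling period, followed by R5020 agonist at 1 nM final; 16 hr incubation preceded the FRET substrate step and fluorescence measurement.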

[5] = qHTS assay to identify small molecule agonists of the progesterone receptor (PR) signaling pathway - cell viability counter screen (AID 1346799; calls by dose curve; note: nearly all actives have a fitted effect of over 45% in size)
In short: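 Counter screen for cytotoxicity: compound-treated PR-UAS-bla HEK293T cells (16 hr, 37C, 5% CO2) were assayed with CellTiter-Glo, luminescence measured after 30 min at room temperature.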

[6] = qHTS assay to identify small molecule agonists of the TGF-beta/Smad signaling pathway (AID 1346859; active = well fitted activation curve with a large enough effect in the signal ratio in the repeat runs, not every such curve was filed as active; the % refers to the signal ratio; note: series mostly up to about 77 µM)
In short: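 Smad-responsive beta-lactamase reporter cells (HEK 293T) received compounds from DMSO stocks after overnight attachment, were incubated 5 hr, then treated 2 hr with FRET substrate before dual-emission fluorescence measurement (405 nm excitation).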

[7] = biological target: Thyrotropin-releasing hormone receptor (Homo sapiens) (UniProt P34981); assay: qHTS assay to identify small molecule antagonists of the thyrotropin-releasing hormone receptor (TRHR) signaling pathway (AID 1346877; active = well fitted inhibition curve with a large enough effect in the repeat runs, not every such curve was filed as active; note: series mostly up to about 51 µM)
Thyrotropin-releasing hormone receptor (Homo sapiens), sequence (P34981 whole entry, looked up): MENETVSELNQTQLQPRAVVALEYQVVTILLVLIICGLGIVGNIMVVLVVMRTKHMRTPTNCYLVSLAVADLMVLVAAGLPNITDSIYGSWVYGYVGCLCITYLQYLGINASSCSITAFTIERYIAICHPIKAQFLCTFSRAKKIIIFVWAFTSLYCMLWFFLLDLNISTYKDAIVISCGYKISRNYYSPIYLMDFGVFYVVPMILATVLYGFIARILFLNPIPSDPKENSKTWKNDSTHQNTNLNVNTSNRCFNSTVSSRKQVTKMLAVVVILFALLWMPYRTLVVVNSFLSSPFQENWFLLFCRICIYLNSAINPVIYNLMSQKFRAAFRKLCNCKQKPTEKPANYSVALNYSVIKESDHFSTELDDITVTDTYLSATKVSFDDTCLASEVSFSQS
In short: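 Calcium signal in dye-loaded TRHR/HEK293 cells; compounds added 5 min before TRH (1 nM final); fluorescence monitored 3 min at 1 s steps.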

[8] = Human pregnane X receptor (PXR) small molecule agonists, qHTS cell viability counter screen (AID 1346977); note: nearly all actives have a fitted effect of over 50% in size; note: potency is the fitted concentration of half-maximal effect
In short: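 Measures live-cell protease fluorescence (CellTiter-Fluor) in PXR-Luc HepG2 cells treated 24hr with compounds at 37C. Cells had 5hr to attach before pin transfer of DMSO solutions.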

[9] = Caspase-3/7 induction in HepG2 cells by small molecules, qHTS assay (AID 1346978); note: nearly all actives have a fitted effect of over 15% in size
In short: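 Wild-type HepG2 cells (2,000/well) were settled 5 h at 37 C, 5% CO2, then exposed to compounds in DMSO for 17 h. Caspase-3/7 activity was read by luminescence 30 min after adding Caspase-Glo 3/7 reagent at room temperature.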

[10] = Caspase-3/7 induction in CHO-K1 cells by small molecules, qHTS cell viability counter screen (AID 1346979); note: nearly all actives have a fitted effect of over 35% in size
In short: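 In the same wells as the caspase read, viability of compound-treated wild-type CHO-K1 cells was assessed using CellTiter-Fluor, added after 16hr at 37C and measured by fluorescence following 1hr further incubation.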

[11] = Caspase-3/7 induction in CHO-K1 cells by small molecules, qHTS assay (AID 1346980); note: nearly all actives have a fitted effect of over 15% in size
In short: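 Wild-type cells were seeded at 1,500 per well and settled 5 hr at 37 C, 5% CO2, then exposed to DMSO-dissolved compounds for 17 hr. Caspase-Glo 3/7 reagent was added, and luminescence was read after 30min at room temperature.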

[12] = biological target: Nuclear receptor subfamily 1 group I member 2 (Homo sapiens) (UniProt O75469); assay: Human pregnane X receptor (PXR) small molecule agonists, qHTS assay (AID 1346982); note: nearly all actives have a fitted effect of over 35% in size; note: potency is the fitted concentration of half-maximal effect
Nuclear receptor subfamily 1 group I member 2 (Homo sapiens), sequence (O75469 whole entry, looked up): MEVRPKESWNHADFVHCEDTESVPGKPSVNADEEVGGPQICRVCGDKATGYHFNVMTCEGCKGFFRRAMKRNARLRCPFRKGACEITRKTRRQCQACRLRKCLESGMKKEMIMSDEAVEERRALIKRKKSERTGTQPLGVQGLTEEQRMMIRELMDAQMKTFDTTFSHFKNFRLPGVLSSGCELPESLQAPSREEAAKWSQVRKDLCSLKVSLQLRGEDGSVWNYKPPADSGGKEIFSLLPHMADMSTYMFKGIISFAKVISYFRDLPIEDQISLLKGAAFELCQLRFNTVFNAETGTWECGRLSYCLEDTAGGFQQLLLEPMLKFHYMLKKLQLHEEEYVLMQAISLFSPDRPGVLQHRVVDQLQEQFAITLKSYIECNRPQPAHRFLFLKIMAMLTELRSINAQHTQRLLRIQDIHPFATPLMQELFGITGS
In short: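 Tox21 qHTS; PXR-Luc HepG2; compounds pinned from DMSO; 24 hr, 37 C; ONE-Glo luciferase detection, 30 min room temperature.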

[13] = qHTS assay to identify small molecule antagonists of the progesterone receptor (PR) signaling pathway - cell viability counter screen (AID 1346798); note: series mostly up to about 92 µM; nearly all actives have a fitted effect of over 50% in size
In short: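 Same-well multiplex: after 16 hr at 37C with compound and R5020 stimulation, HEK293T cells carrying a UAS-bla reporter received LiveBLAzer substrate (2 hr RT), then CellTiter-Glo (30 min RT) for luminescent viability.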

[14] = qHTS assay to identify small molecule antagonists of the TGF-beta/Smad signaling pathway - cell viability counter screen (AID 1346824); note: nearly all actives have a fitted effect of over 50% in size
In short: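 SBE-bla HEK 293T cells were plated overnight at 37 C, then given compounds in DMSO plus TGF-beta1 (added as 0.25 ng/mL solution) for 5 hr. After the bla read, CellTiter-Glo was added to the same wells and luminescence read after 30 min at room temperature.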

[15] = qHTS assay to identify small molecule agonists of the TGF-beta/Smad signaling pathway - cell viability counter screen (AID 1346829); note: top concentration of the series differs between compounds; nearly all actives have a fitted effect of over 45% in size
In short: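 Here the cytotoxicity of library compounds is measured in SBE-bla HEK 293T cells treated for 5 hr, using CellTiter-Glo added to wells already read for the beta-lactamase reporter.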

[16] = Caspase-3/7 induction in HepG2 cells by small molecules, qHTS cell viability counter screen (AID 1346981); note: nearly all actives have a fitted effect of over 30% in size; note: potency is the fitted concentration of half-maximal effect
In short: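 After a 5-hr attachment period at 37 C and 5% CO2, wild-type HepG2 cells received compounds in DMSO. Sixteen hours later CellTiter-Fluor was dispensed and the fluorescent signal quantified after a further hour.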

[17] = biological target: Thyrotropin-releasing hormone receptor (Homo sapiens) (UniProt P34981); assay: qHTS assay to identify small molecule agonists of the thyrotropin-releasing hormone receptor (TRHR) signaling pathway (AID 1346891; calls by dose curve;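 note: HEK293 cells expressing TRHR with calcium dye readout; series mostly up to about 58 µM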)
In short: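 Agonist-mode calcium mobilisation screen: TRHR-transfected HEK293 cells cultured overnight (18 h), dye-loaded for 2 h at 37 °C, exposed to compounds, and monitored by fluorescence for 3 min.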

[18] = biological target: Nuclear receptor subfamily 1 group I member 2 (Rattus norvegicus) (UniProt Q9R1A7); assay: Rat pregnane X receptor (rPXR) activation by small molecules, qHTS assay (AID 1346983); conditions: rPXR luciferase reporter cells, One-Glo luminescence, 24 h; max activation: hits give high values; note: nearly all actives have a fitted effect of over 20% in size
Nuclear receptor subfamily 1 group I member 2 (Rattus norvegicus), sequence (Q9R1A7 whole entry, looked up): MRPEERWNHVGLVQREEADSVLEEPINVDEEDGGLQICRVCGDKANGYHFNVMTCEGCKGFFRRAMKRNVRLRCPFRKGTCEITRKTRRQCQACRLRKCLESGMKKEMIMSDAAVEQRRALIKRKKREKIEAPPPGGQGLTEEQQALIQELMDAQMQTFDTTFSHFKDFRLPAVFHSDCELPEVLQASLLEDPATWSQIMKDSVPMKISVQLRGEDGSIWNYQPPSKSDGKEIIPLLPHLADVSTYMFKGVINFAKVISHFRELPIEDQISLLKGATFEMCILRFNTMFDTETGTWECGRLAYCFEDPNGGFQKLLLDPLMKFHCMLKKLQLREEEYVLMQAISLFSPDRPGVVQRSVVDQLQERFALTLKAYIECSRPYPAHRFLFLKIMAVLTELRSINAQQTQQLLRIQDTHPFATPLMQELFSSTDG
In short: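 Cell-based rPXR luciferase reporter assay, 2,000 cells per well, rested 5hr at 37 C before compound addition in DMSO, then 24 hr at 37 C. One-Glo reagent was added and luminescence read after 30 min at room temperature.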

[19] = biological target: Nuclear receptor subfamily 1 group I member 2 (Homo sapiens) (UniProt O75469); assay: CYP3A4 induction through human pregnane X receptor (PXR) by small molecules, qHTS assay (AID 1346984); note: nearly all actives have a fitted effect of over 40% in size
In short: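 Cells (DPX-2; HepG2 with PXR element plus CYP3A4-promoter luciferase) settled 5hr, then were treated 24hr at 37C. A 3hr, 3uM-final Luciferin-IPA step preceded luminescence measurement with One-Glo.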

[20] = biological target: Nuclear receptor subfamily 1 group I member 2 (Homo sapiens) (UniProt O75469); assay: Human pregnane X receptor (PXR) activation by small molecules, qHTS assay (AID 1346985); note: nearly all actives have a fitted effect of over 40% in size
In short: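 DPX-2 cells (HepG2 co-transfected with a PXR response element and a CYP3A4-promoter luciferase construct) were seeded at 2,000 per well, rested 5 hr at 37C, then exposed to DMSO-dissolved compounds for 24 hr. Activation was read as luciferase luminescence.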
% is set by controls: 0 for no effect and ±100 for the full control effect.

CCC(=O)OCc1ccc(OC)cc1
inactive: Potency [1] | Potency [2] | Potency [3] | Potency [4] | Potency [5] | Potency [6] | outcome [7] | Potency [8] | Potency [9] | Potency [10] | outcome [11] | Potency [12]

CC1=C2[C@@H]([C@H](C)CC[C@H]2/C=C(\C)C(=O)O)[C@H](O)C1
inactive: Potency [1] | Potency [2] | Potency [3] | Potency [13] | Potency [5] | outcome [14] | Potency [15] | Potency [6] | Potency [8] | Potency [9] | Potency [10] | outcome [11] | Potency [16] | Potency [12]

CC(=O)OCC(=O)[C@@]1(OC(C)=O)[C@@H](C)C[C@H]2[C@@H]3C[C@H](F)C4=CC(=O)C=C[C@]4(C)[C@@]3(F)[C@@H](O)C[C@@]21C
active: Potency [3] 0.237 µM
inactive: Potency [1] | Potency [2] | Potency [5] | outcome [14] | Potency [8] | Potency [9] | Potency [10] | outcome [11] | Potency [16]

O=C(/C=C/c1ccc([N+](=O)[O-])cc1)c1ccccc1
active: Potency [8] 61.3 µM | Potency [12] 24.4 µM
inactive: Potency [1] | Potency [2] | Potency [3] | Potency [13] | Potency [5] | Potency [15] | outcome [11]

O=C(NS(=O)(=O)/C=C/c1ccccc1)c1ccc(F)cc1Cl
active: Potency [12] 19.3 µM
inactive: Potency [1] | Potency [2] | Potency [3] | Potency [13] | outcome [14] | Potency [15] | Potency [6] | outcome [7] | Potency [8] | Potency [9] | Potency [10] | outcome [11] | Potency [16]

Oc1ccc2c(c1)Cc1ccccc1-2
inactive: Potency [1] | Potency [2] | Potency [3] | Potency [13] | Potency [6] | outcome [7] | outcome [17] | Potency [8] | Potency [9] | outcome [11] | Potency [16]
active: Potency [12] 30.6 µM

C1CCCCC1
inactive: Potency [1] | Potency [2] | Potency [13] | Potency [5] | outcome [14] | Potency [15] | Potency [6] | outcome [7] | outcome [17] | Potency [8] | Potency [9] | Potency [10] | outcome [11] | Potency [16] | Potency [12]

CCN(CC)C(=O)/C(C#N)=C/c1cc(O)c(O)c([N+](=O)[O-])c1
inactive: Potency [1] | Potency [4] | Potency [15] | outcome [7] | Potency [9] | outcome [11] | max activation [18] -6.1% | Potency [19] | Potency [20]
active: Potency [2] 26.6 µM | Potency [16] 29.8 µM

CCCCC[C@H](O)/C=C/[C@H]1[C@H](O)CC(=O)[C@@H]1C/C=C\CCCC(=O)O
inactive: Potency [1] | Potency [2] | Potency [3] | Potency [4] | Potency [5] | outcome [14] | Potency [15] | outcome [7] | outcome [17] | Potency [8] | Potency [9] | Potency [10] | outcome [11] | Potency [16] | Potency [12] | max activation [18] -0.864% | Potency [19] | Potency [20]

Cc1ccc(Cl)cc1N
inactive: Potency [1] | Potency [2] | Potency [3] | Potency [5] | Potency [15] | Potency [6] | Potency [8] | Potency [9] | outcome [11]
active: Potency [12] 55.5 µM

CC(=O)OCCC(C)CC(C)(C)C (configuration not stated)
inactive: Potency [1] | Potency [2] | Potency [3] | Potency [13] | outcome [14] | Potency [15] | Potency [6] | Potency [8] | Potency [9] | outcome [11] | Potency [16] | Potency [12]

Cc1ccc(Nc2c(F)cccc2Cl)c(CC(=O)O)c1
inactive: Potency [1] | Potency [2] | Potency [3] | outcome [14] | Potency [15] | Potency [6] | outcome [7] | Potency [8] | Potency [9] | outcome [11]

From PubChem BioAssay (Tox21)
